SMILES strings stand for the structures. In all, about 330,000 compounds went through this assay and about 7,300 (2.2%) were called active. This excerpt belongs to a sample that is enriched for actives. Unmarked numbers belong to inactive results.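 The calls were made as follows: active = inhibition of at least 40%; inactive = the rest.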

This assay is described as follows: growth inhibitors of tim10-1 mutant yeast, primary screen, luminescence, uHTS (AID 463190).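 Also: mutant grown at 25 °C; 0% = DMSO wells with yeast and 100% = wells holding no yeast.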 The conditions noted are these: S. cerevisiae tim10-1 ts strain growth, BacTiter-Glo, 24 h; at 20 µM; stronger effect = higher value.
For the molecule `CCc1ccccc1NC(=O)CCOc1ccccc1`, the inhibition (usually the change of the read-out against control, counted positive when it falls) is 11.8%.

As to `Cc1ccc(C(=O)Nc2c(C#N)c(C)c(C)n2Cc2ccccc2)cc1`, the inhibition is 17.9%.

As to `CC1=C/C(=N\OS(=O)(=O)c2ccccc2)C=CC1=O`, the inhibition was 76.6% (active).

With `Cc1ccnc2nc(C(=O)OCC(=O)N(CC(C)C)CC(C)C)nn12`, the inhibition is 13.2%.

Consider `CCOc1cc(-c2conc2N)cc(OCC)c1OCC`, for which the inhibition was 41.9% (active).

Take `O=C(Nc1ccc(-n2cccn2)cc1)C1CCN(Cc2ccsc2)CC1`: the inhibition is -13.1%.

With `Cc1ccc(C)c(N2CCN(C(=O)CCc3nc4ccccc4[nH]3)CC2)c1`, the inhibition was 22.3%.

Turning to `CC(=O)c1ccc(NC(=S)NC(=O)CC(C)C)cc1`, the inhibition is 14.6%.

On to `Cc1cc(C)cc(NC(=S)NCc2ccc(F)cc2)c1`, for which the inhibition is 23.8%.

`Cc1ncc([N+](=O)[O-])n1CCOC(=O)c1ccc(Br)cc1`: the inhibition was 4.67%.

For the molecule `O=C(Nc1cccc(F)c1)NC1CCCCCCC1`, the inhibition is 45.3% (active).

As to `CC1CCCCC1NC(=O)NC(=O)COC(=O)C1=NN(c2ccccc2)C(=O)CC1` (stereo unspecified), the inhibition was -2.21%.

Turning to `O=[N+]([O-])/C=C/c1ccc2c(ccn2Cc2ccccc2)c1`, the inhibition was -97.4%.

With `CCC(=O)Nc1nnc(S(=O)(=O)N(CC(C)C)c2ccccc2)s1`, the inhibition is -0.846%.

Turning to `COc1ccc(CNC(=O)C[C@H]2C[C@H](C(=O)N3CCOCC3)[C@@]3(CCC4CCCC4)c4[nH]c5ccc(Cl)cc5c4CCN3C2=O)cc1OC`, the inhibition was 17%.

As for `Cc1nc(SC(C)C)[nH]c(=O)c1Cc1ccccc1`, the inhibition was 18.7%.

For the molecule `Cn1c2ccccc2c2c(C(=O)N3CCN(c4ccc(F)cc4)CC3)cn(C3CCCC3)c(=O)c21`, the inhibition is 36.7%.

Take `Cc1c(NC(=O)Nc2ccccc2Cl)sc(=S)n1C`: the inhibition was 12%.

Take `O=C(Cc1c(F)cccc1Cl)Nc1ncc([N+](=O)[O-])s1`: the inhibition was 32.8%.

In the case of `Nc1ccccc1Sc1ccc(C(F)(F)F)cc1[N+](=O)[O-]`, the inhibition is 40.4% (active).

For the molecule `O=C1CC2(CC(c3ccc(Cl)cc3)=NO2)C(=O)N1c1ccccc1` (stereo unspecified), the inhibition is -3.93%.

`O=C(CC1CCCCC1)NCc1ccccc1`: the inhibition is 11.1%.

As to `O=Cc1ccc(OCc2cn3ccccc3n2)cc1`, the inhibition is -8%.

Take `Cc1nc2sc(C(=O)c3ccccc3)c(N)c2c2c1CCCC2`: the inhibition is 42.2% (active).

Turning to `COc1ccccc1/C=C/C(=O)NC1CC2CCC1C2` (stereo unspecified), the inhibition is 19.5%.

With `Cc1ccc(OS(=O)(=O)c2ccc(-c3csc(C)n3)s2)c(C)c1`, the inhibition is 10.6%.

Turning to `O=C1c2ccccc2C(=O)c2c1cccc2N1CCN(C/C=C/c2ccccc2)CC1`, the inhibition is 23.3%.

For the molecule `O=C(CCC1CCCCC1)Nc1cc(C(F)(F)F)ccc1N1CCOCC1`, the inhibition was 27.5%.

For the molecule `Cc1[nH]c2ccccc2c1C(=O)C(C)Sc1nnc(C2CC2)o1` (stereo unspecified), the inhibition is -11.7%.

On to `COc1ccc(C)cc1S(=O)(=O)NCCc1ccccc1`, for which the inhibition was 22.2%.

For the molecule `COc1ccccc1Nc1nc(N)nc(CSC(=S)N2CCOCC2)n1`, the inhibition was 23.3%.

With `O=C(Cc1ccc(Cl)c(Cl)c1)Nc1ccc(SC(F)F)cc1`, the inhibition was 43.5% (active).

As for `COc1ccc(/C(C)=N/NC(=O)c2ccc3nc[nH]c3c2)cc1`, the inhibition was 52.3% (active).

As to `CCOC(=O)C1=C(C)c2ccccc2OC1C(=O)OCC` (stereo unspecified), the inhibition is 9.8%.

On to `COc1ccc(C(=O)NC2(C(F)(F)F)NC(=O)N(CCCc3ccccc3)C2=O)c(OC)c1OC` (stereo unspecified), for which the inhibition was 22.9%.

Consider `COc1ccc(C(=O)Nc2sc(C)c(C)c2CN2CCOCC2)cc1`, for which the inhibition was 34.2%.

`Cn1c(=O)n(Cc2ccco2)c(=N)c2c3c(sc21)CCCC3`: the inhibition was 12.5%.

Regarding `CC12CN(NC(=O)c3ccc(Cl)cc3)C3(C#N)CC1CCC23C` (stereo unspecified), the inhibition is 36.5%.

As for `COC(=O)c1ccccc1NC(=O)C1CC(=O)N(c2ccc(OC)cc2)C1` (stereo unspecified), the inhibition is 3.6%.

Consider `COc1ccc(C(=O)OCC(=O)c2cc(C)n(CC3CCCO3)c2C)cc1[N+](=O)[O-]` (stereo unspecified), for which the inhibition was 44.5% (active).

Turning to `C[C@H](NC(=O)OC(C)(C)C)c1nnc(SCC(=O)Nc2ccc(Br)cc2)o1`, the inhibition was 20.6%.

On to `O=C(N/N=C/c1ccc(OCC2COCCO2)cc1)c1ccc(Br)cc1` (stereo unspecified), for which the inhibition was -0.668%.

For the molecule `CCOC(=O)c1c(NC(=O)c2ccc(S(=O)(=O)N(C)CC3CCCO3)cc2)sc2c1CC(C)(C)NC2(C)C` (stereo unspecified), the inhibition is 3.46%.

As for `O=C(COC(=O)CN1C(=O)C2CCCCC2C1=O)Nc1ccc(F)c(F)c1F` (stereo unspecified), the inhibition is 8.83%.

As to `CC(C)(CNC(=O)c1cc(=O)[nH]c2ccccc12)N1CCOCC1`, the inhibition is -7.73%.

As to `O=C(Nc1nnc(-c2ccc(Cl)cc2)o1)c1ccccc1Br`, the inhibition is 6.25%.

With `S=c1[nH]nc(CSCc2ccc(Cl)cc2Cl)n1-c1ccccc1`, the inhibition is 41.3% (active).

As to `Cn1c2ccccc2c(=O)c2c(O)cccc21`, the inhibition is 6.4%.

With `CCCCC(=O)Nc1nc(C)c(-c2csc(Nc3ccc(Cl)cc3)n2)s1`, the inhibition was 42.5% (active).

Consider `S=C(NCc1ccc(Cl)cc1)NC12CC3CC(CC(C3)C1)C2`, for which the inhibition is 51.4% (active).

With `COc1cccc(/C=C/C(=O)OCC(=O)N2CCN(c3ccccc3)CC2)c1`, the inhibition was 17.4%.

For the molecule `COCCOC(=O)C1=C(C)N=c2s/c(=C\c3cccs3)c(=O)n2C1c1cccs1` (stereo unspecified), the inhibition was 15.4%.

In the case of `O=CN1CCN(C(=O)c2ccc3c(c2)OCO3)CC1`, the inhibition is -19.2%.

In the case of `Cc1n[nH]c(=O)c2c(NC(=O)COC(=O)c3ncc(Cl)c(Cl)c3Cl)oc(C)c12`, the inhibition is 10.5%.

For `C[C@@H](NC(=O)OC(C)(C)C)c1nnc(S(=O)(=O)Cc2ccccc2)o1`, the inhibition was 45.1% (active).

Regarding `O=C(CCn1nnnc1CN1CCOCC1)N1CCC(c2ccccc2Cl)C1` (stereo unspecified), the inhibition was 15.3%.

Take `COc1ccc(CCNc2nc3ccc(C)cc3n3cnnc23)cc1OC`: the inhibition was 2.87%.

In the case of `COc1ccc2c(c1)cc1n2CCN=C1NN`, the inhibition is 43.7% (active).

For `Cc1ccc(-c2csc(NCCc3nc4cc(Cl)c(Cl)cc4n3CCOCCO)n2)cc1`, the inhibition is 33.4%.

As for `CCc1nn(CCCC(=O)Nc2ccc(C)c(C)c2)c(=O)c2cc3occc3n12`, the inhibition is 33.6%.

As for `CN(C(=O)CSc1nnc(Nc2ccccc2)s1)C1CCS(=O)(=O)C1` (stereo unspecified), the inhibition was 8.97%.

The values above are taken from PubChem BioAssay AID463190 (Sanford-Burnham Center for Chemical Genomics, 2010).
